Measurements as given in PubChem BioAssay AID2685 (National Center for Advancing Translational Sciences (NCATS), 2010).
Among all 320,000 compounds or so, about 2,100 (0.66%) were called active. Inconclusive results (about 53%) are left out. Calls follow the shape of the dose curve; as a rule, active = well fitted inhibition curve with a large enough effect in the signal ratio, with a control signal flat (not every such curve was filed as active); inconclusive = small, poorly fitted or top-dose-only effect, or effect the other way, or a change in a side signal; inactive = flat fitted curve, though single readings scatter; the % refers to the signal ratio. This excerpt belongs to a sample that is enriched for actives.

Test: qHTS Assay for Lipid Storage Modulators in Drosophila S3 Cells;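 as to cell number change: cells counted by Cell Tracker Red CMTPX staining in the red channel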; as to lipid storage change, negative = inhibition: % is scaled to controls: 0 for no effect and ±100 for the full control effect
Settings: BODIPY lipid droplet fluorescence, 18-24 h, cells fed with added oleic acid; cell number change: measured here: cell count max response; series mostly up to 46.1 µM
Description: NIH Molecular Libraries Probe Production Centers Network [MLPCN] NIH Chemical Genomics Center [NCGC] MLPCN Grant: 1 R03 MH085686-01 Assay Submitter (PI): Beller, Mathias; Max-Planck-Institut fur Biophysikalische Chemie NCGC Assay Overview: Storing lipids as a reservoir for energy or the anabolism of elementary metabolites is a common feature of probably all cells and is conserved from bacteria to humans. The universal cellular lipid storage organelle is the so-called lipid storage droplet (LD). Although ubiquitous, LDs share a simple structure composed of a hydrophobic core that harbors the storage lipids, which is shielded by a droplet-specific phospholipid monolayer to which proteins are attached. The current model of LD biogenesis involves an incorporation of the lipid core into the membrane leaflets of the endoplasmic reticulum (ER) followed by a subsequent budding-like maturation of a LD, which ultimately pinches off. Once released, LD volume can increase by localized lipogenesis or fusion of existing droplet. Storage lipids are re-mobilized enzymatically by lipase activity. Lipase regulation in the adipocyte is heavily studied and involves multiple components including catecholamine signaling, the LD-associated proteins Perilipin and comparative gene identification (CGI-58) and at least two lipases named hormone sensitive lipase (HSL) and adipocyte triglyceride lipase (ATGL). LD regulation outside of the adipocyte is poorly understood and only few components are known. However, there is an urgent need to learn more about ectopic fat depots as mislocalized storage of lipids, for example in the liver or muscle, is an eminent health problem associated with insulin resistance or the metabolic syndrome. We developed a laser-scanning cytometer assay to enable 1,536-well screening and combined the results of the small molecules screen with an RNAi database based on lipid storage.
Triacsin C (Sigma-Aldrich T-4540), an inhibitor of long-chain fatty acyl CoA synthetase that blocks synthesis of triglycerides, was used as a positive control for lipid under-storage. A total of 23 nL of compound solution of different concentrations were transferred to the assay plates using a Kalypsys pin tool equipped with a 1,536-pin array containing 10-nL slotted pins (FP1S10, 0.457-mm diameter, 50.8 mm long; V&P Scientific). One microliter of oleic acid (400 uM) was added, and the plate was lidded with stainless steel rubber gasket lined lids containing pinholes. […] Fluorescence was detected by excitation of the fluorophores with a 488-nm laser on an Acumen Explorer (TTP Lab Tech). The total intensity in channel 2 (500-530 nm) reflected lipid droplet accumulation. Cells were detected using channel 3 (575-640 nm) with 5-um width and 100-um depth filters. The ratio of the number of objects in PMT channel 2 over the number of objects in PMT channel 3 was also calculated. Percent activity was computed relative to an internal control (100% inhibited lipid droplet deposition due to the presence of 20 uM Triacsin C), which was added to 32 wells/plate.
Potency is read from the fitted curve at half-maximal effect.

SMILES	Potency	cell number change	lipid storage change, negative = inhibition
CC(=O)N(C)c1nc(N)n(-c2ccccc2)n1	inactive	17.4%	–
CCc1ccc2oc(-c3ccc(NC(C)=O)cc3)nc2c1	11.6 µM (active)	–	–
COc1ccc(OC)c(CNC(=O)C(C)n2nc(C)c3c(C)n(-c4ccccc4)nc3c2=O)c1 (configuration not stated)	inactive	-28%	–
N#Cc1c(NC(=O)c2ccc(Cn3cc(Br)cn3)o2)sc2c1CCCCC2	inactive	0.806%	–
COCCCNc1nc(-c2ccc(Cl)cc2)nc2ccccc12	inactive	–	–
O=S(=O)(c1ccc2c(c1)N(Cc1ccc(Cl)cc1)C1CCCN21)N1CCOCC1 (configuration not stated)	inactive	-5.65%	–
Cc1nc2cc(Nc3nnc(-c4ccccc4)c4ccccc34)ccc2n1C	11.6 µM (active)	-29.7%	–
N#C/C(=C/c1ccc(-c2ccccc2)o1)c1nc(-c2cccs2)cs1	5.8 µM (active)	20.9%	–
Cc1ccnc(NC(=O)c2ccc([N+](=O)[O-])s2)c1	11.2 µM (active)	-22%	–
COc1ccccc1NS(=O)(=O)c1ccc2[nH]c(=O)[nH]c2c1	inactive	-22.3%	–
COc1ccc(C2CC(O)(c3ccccc3)Oc3cc(OC)cc(OC)c32)cc1 (configuration not stated)	inactive	-14.8%	–
O=C(CC1C(=O)NCCN1Cc1ccc(-c2ccccc2)cc1)NCCOc1cccnc1 (configuration not stated)	inactive	-0.0435%	–
COc1ccc(NCc2nnc(SCC(=O)Nc3ccc(OC)cc3OC)o2)cc1	inactive	8.92%	–
CCCNc1ccc(S(=O)(=O)N(CC)CC)cn1	inactive	5.83%	–
CC(CNC(=O)CN1C(=O)c2cccnc2Oc2ccc(Cl)cc21)c1ccccc1 (configuration not stated)	20.6 µM (active)	-20.3%	–
Cc1ccc(C2=NC3(CCCC3)NC2=S)cc1	–	8.14%	6.56% [at 9.22 µM] (inactive)
CC(C)OP(=O)(OC(C)C)C(Nc1ccc(C(=O)O)cc1)c1ccccc1 (configuration not stated)	inactive	-10.6%	–
CC(C)(C)c1cc(OC(=O)c2ccncc2)ccc1O	inactive	-10.2%	–
Cc1nc2ncnn2c(C)c1CCC(=O)NC(C)CCc1ccco1 (configuration not stated)	inactive	-25.3%	–

SMILES	Potency	cell number change	lipid storage change, negative = inhibition
COCCc1nn2c(=O)cc(COC(=O)c3cc(OC)c(OC)c(OC)c3)nc2s1	inactive	–	–
CCN1C(=O)[C@H]2[C@@H](c3ccc(-c4ccccc4)cc3)N[C@@](CC(C)C)(C(=O)OC)[C@H]2C1=O	inactive	7.59%	–
O=C(CCCCCNC(=O)c1ccccc1)N/N=C/c1ccco1	inactive	–	–
Cc1nc(CNC(=O)CC2C(=O)NCCN2Cc2ccc(F)cc2)cs1 (configuration not stated)	inactive	20.2%	–
CCOc1ccc(S(=O)(=O)NC2CCCC2)cc1	inactive	13.5%	–
Cc1nc2sc(C(=O)OCC(=O)N3c4ccccc4CC3C)c(C)c2c(=O)[nH]1 (configuration not stated)	inactive	19.4%	–
COC(=O)c1c(NC(=O)CN2CCCC(C)C2)c2c(C)cccc2n1C (configuration not stated)	3.26 µM (active)	-24.5%	–
CCOc1cc(N2CCOCC2)c(OCC)cc1NC(=O)CSc1n[nH]c(N)n1	inactive	21.7%	–
CCN(C(=O)COC(=O)c1cnc(C)cn1)C1CCCCC1	inactive	18.1%	–
O=C(C1CCC1)N1CCN(c2ccc(C(F)(F)F)cc2[N+](=O)[O-])CC1	0.58 µM (active)	4.32%	–
Cc1ccccc1C(=O)NC1CCN(CC(=O)NCc2ccccc2)CC1	inactive	13.5%	–
O=C(CSc1ccc(Cl)cc1)NCc1ccncc1	inactive	8.1%	–
COc1ccc(/C=N/n2cnc3c(sc(=S)n3-c3ccccc3)c2=O)cc1	inactive	19.1%	–
CCOc1ccc(NC(=O)NC(C)c2ccc3c(c2)OCO3)cc1 (configuration not stated)	inactive	-0.862%	–
CCOC(=O)C1CCCN(CCC(=O)Nc2ccc(Br)c(C)c2)C1 (configuration not stated)	18.4 µM (active)	4.56%	–
CN(C)S(=O)(=O)c1ccc(C(=O)NCCSc2ccc(Br)cc2)cc1	inactive	20%	–
COC(=O)c1ccccc1N1CCS(=O)(=O)CC1	16.4 µM (active)	-18.8%	–
O=C(CN1CC(=O)Nc2ccccc21)NCCc1ccc(Cl)cc1Cl	inactive	-5.87%	–
Cc1sc2ncn(CC(=O)N3CCCCC3)c(=O)c2c1S(=O)(=O)N1CCC(C)CC1	inactive	18.5%	–

SMILES	Potency	cell number change	lipid storage change, negative = inhibition
O=C(N/N=C/c1cccc([N+](=O)[O-])c1)c1ccc(Br)cc1	inactive	0.144%	–
CC1CC(=O)Nc2ccccc2N1C(=O)CSc1ncnc2sccc12 (configuration not stated)	inactive	0.129%	–
CCC(C)N1CCNCC1 (configuration not stated)	inactive	2.58%	–
COc1ccccc1NC(=O)C(C)NS(=O)(=O)c1ccc(F)cc1 (configuration not stated)	inactive	6.54%	–
CC1Cc2ccccc2N1C(=O)CSc1nnc2c(n1)[nH]c1ccccc12 (configuration not stated)	inactive	3.16%	–
CCn1c(SCC(=O)Nc2ccc(C(C)=O)cc2)nnc1C1CC1	inactive	13.3%	–
CCOC(=O)C1=C(CN2CCSCC2)NC(=O)NC1c1cccc([N+](=O)[O-])c1 (configuration not stated)	inactive	-8.36%	–
COC(=O)CN1C(=S)N(C)C(=O)/C1=C/c1cccs1	inactive	–	–
Cc1ccc(S(=O)(=O)n2nc(OC(=O)c3c(F)cccc3Cl)cc2N)cc1	inactive	5.65%	–
COc1ccc(CCNC(=O)c2ccc3c(c2)NC(=O)C(C(C)C)N3)cc1OC (configuration not stated)	inactive	-27%	–
CC(C)Oc1ccccc1C(=O)NC(CO)C(=O)O (configuration not stated)	inactive	-13.9%	–
COc1ccc(-n2ncc3c2CC(C)(C)CC3NC(=O)c2ccc(OC)o2)cc1 (configuration not stated)	inactive	-8.87%	–
CCOC(=O)C1CCN(c2cc3c(cc2NC(=O)c2ccc(F)cc2)n(C)c(=O)n3C)CC1	inactive	-8.96%	–
CCOC(=O)N1CCN(Cc2nnc(-c3ccccc3C)o2)CC1	inactive	3.5%	–
Cc1oc(/N=C/c2ccccc2O)c(C#N)c1C	inactive	-11.3%	–
CCN1CCN(S(=O)(=O)c2ccc(Cl)c(C(=O)N(C)Cc3ccco3)c2)CC1	inactive	2.03%	–
COc1ccc(S(=O)(=O)N2CCCCC2)cc1NC(=O)CSc1nccn1C	inactive	-6.22%	–
Cc1cccc2c(C(=O)O)c3c(nc12)CCCCC3	18.4 µM (active)	-17%	–
